# Data reported in PubChem BioAssay (Tox21).
# Where “and” joins values, the source holds several entries; their conditions need not be identical. Equal entries are not always repeated. Inconclusive results are not listed. A call without a number means that no potency is given here. Some structures have more than one record in an assay (separate samples or runs), and their calls can disagree. Calls of active or inactive are those of the source. Unless noted, the call rests on the fitted dose curve; in most records, active means well fitted curve in the direction sought with a large enough effect in the repeat runs; inconclusive means weak or mixed curves; inactive means no such curve, though single readings can be large; an effect the other way counts as inactive or inconclusive.
# Assays:
# [1] = qHTS assay to identify small molecule antagonists of the estrogen receptor alpha (ER-alpha) signaling pathway using the BG1 cell line in the presence of 0.1 nM 17-beta-estradiol - cell viability counter screen (AID 1259241); further: nearly all actives have a fitted effect of over 40% in size; further: potency means the concentration at half of the fitted maximal effect
# Procedure, shortened: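 VM7Luc4E2 cells (endogenous ER-alpha, 4×ERE-luciferase), hormone-starved 5 days in charcoal-stripped FBS, were treated with compounds plus 0.1 nM 17beta-estradiol for 22 hr at 37C; viability read in same wells as CellTiter-Fluor live-cell protease fluorescence.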
# [2] = qHTS assay to identify small molecule antagonists of the androgen receptor (AR) signaling pathway using the MDA cell line in the presence of 0.5 nM R1881 - cell viability counter screen (AID 1259242); further: nearly all actives have a fitted effect of over 45% in size; further: potency means the concentration at half of the fitted maximal effect
# Procedure, shortened: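 Counter screen for cytotoxicity run in the same wells as the AR antagonist reporter screen: MDA-kb2 cells were treated 16 hr with test compounds and 0.5 nM R1881, then live-cell protease activity was measured by fluorescence.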
# [3] = qHTS assay to identify small molecule HDAC inhibitors (AID 1259364); further: nearly all actives have a fitted effect of over 45% in size; further: potency means the concentration at half of the fitted maximal effect
# Procedure, shortened: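 Luminescence from a cell-permeant luminogenic class I/II HDAC substrate reports endogenous deacetylase activity in intact HCT-116 cells treated with compounds for 2 h.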
# [4] = qHTS assay to identify small molecule HDAC inhibitors - cell viability counter screen (AID 1259365); further: nearly all actives have a fitted effect of over 50% in size; further: potency means the concentration at half of the fitted maximal effect
# Procedure, shortened: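 Wild-type HCT-116 cells were seeded at 1,500 per well, incubated overnight at 37 C, then exposed to compounds in DMSO for 2hr. Viability was read by CellTiter-Glo luminescence after 30min at room temperature.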
# [5] = qHTS assay to identify small molecule agonists of the sonic hedgehog signaling (Shh) pathway - cell viability counter screen (AID 1259366); further: nearly all actives have a fitted effect of over 50% in size; further: potency means the concentration at half of the fitted maximal effect
# Procedure, shortened: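 NIH/3T3-derived 3T3 Gli1-Luc cells (stable Gli1-responsive firefly luciferase reporter) were seeded, rested 4 hr at 37 C/5% CO2, then exposed to compounds in DMSO for 24 hr; viability was read by CellTiter-Fluor fluorescence in the same wells.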
# [6] = qHTS assay to identify small molecule antagonists of the sonic hedgehog signaling (Shh) pathway - cell viability counter screen (AID 1259367); further: nearly all actives have a fitted effect of over 55% in size; further: potency means the concentration at half of the fitted maximal effect
# Procedure, shortened: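 Cells: 3T3 Gli1-Luc, 2,000/well, 4 hr pre-incubation. Compounds in DMSO, then conditioned medium. Incubation 24 hr, 37C, 5% CO2. CellTiter-Fluor at 23 hr, 1 hr, fluorescence.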
# [7] = qHTS assay to identify small molecule agonists of the sonic hedgehog signaling (Shh) pathway (AID 1259368; calls by dose curve; further: series mostly up to about 92 µM; nearly all actives have a fitted effect of over 15% in size)
# Procedure, shortened: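 3T3Gli1-Luc (NIH/3T3 clone, stable Gli1-Luc); 4 hr pre-incubation, then cpd in DMSO 24 hr, 37 C/5% CO2; luciferase reagent 30 min RT; luminescence.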
# [8] = qHTS assay to identify small molecule phospholipidosis (PLD) inducers (AID 1259344; active means well fitted curve in the direction sought with a large enough effect; an effect the other way counts as inactive or inconclusive)
# Procedure, shortened: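 Phospholipidosis is scored by imaging LipidTOX-stained pits in HepG2 cells exposed to compound for 24 h at 37 C; pit counts and integrated intensities per well and per cell serve as outputs.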
Structure (SMILES),Potency [1],Potency [2],Potency [3],Potency [4],Potency [5],Potency [6],Potency [7],Potency [8]
CNC1(C)C2CCC(C2)C1(C)C (stereo not drawn),inactive,inactive,inactive,inactive,inactive,inactive,inactive,–
CNCCC(Oc1ccc(C(F)(F)F)cc1)c1ccccc1 (stereo not drawn),inactive,29.8 µM (active),inactive,inactive,60.3 µM (active) and 29.8 µM (active),26.9 µM (active) and 29.8 µM (active),inactive,–
CCCN[C@H]1CCc2nc(N)sc2C1,inactive,inactive,–,inactive,inactive,inactive,inactive,inactive
NNCCc1ccccc1,inactive,inactive,inactive,inactive,–,inactive,–,–
Cc1cc(C(C)(C)C)c(O)c(C(C)(C)C)c1,inactive,inactive,–,inactive,inactive,inactive,inactive,inactive
CCC(C)(C)C(=O)O[C@H]1C[C@@H](C)C=C2C=C[C@H](C)[C@H](CC[C@@H]3C[C@@H](O)CC(=O)O3)[C@H]21,inactive,inactive,inactive,inactive,inactive,inactive,inactive,–
CCCCCCC(O)CCCCCCCCCCC(=O)O (stereo not drawn),inactive,inactive,inactive,inactive,inactive,inactive,inactive,–
O=C1Nc2ccccc2C1(c1ccc(O)cc1)c1ccc(O)cc1,298 nM (active),inactive,inactive,inactive,27.3 µM (active) and 9.44 µM (active),48.6 µM (active),inactive,–
CN(C)c1ccc(C(=C2C=CC(=[N+](C)C)C=C2)c2ccccc2)cc1,30.6 µM (active) and 15 µM (active),27.3 µM (active) and 2.98 µM (active),24.3 µM (active) and inactive and 13.3 µM (active),61.1 µM (active) and inactive,4.73 µM (active) [middle of 4 runs],2.98 µM (active) [middle of 4 runs],inactive,–
C[N+]1([O-])CCOCC1,inactive,inactive,inactive,inactive,inactive,inactive,inactive,–
c1cnc2cc3c(cc2n1)C1CNCC3C1,inactive,inactive,inactive,inactive,inactive,inactive,inactive,–
CC(C)(C)NCC(O)COc1ccccc1OCC1CCCO1 (stereo not drawn),inactive,inactive,inactive,inactive,inactive,inactive,inactive,–
CCCCCCCCCCCC[N+](C)(C)C,inactive,inactive and 24.3 µM (active),inactive,inactive,43.1 µM (active) and 61.1 µM (active) and 54.5 µM (active),60.9 µM (active) and 61.1 µM (active) and 30.6 µM (active),inactive,–
CO[Si](OC)(OC)c1ccccc1,inactive,inactive,inactive,inactive,inactive,inactive,inactive,–
Cc1cccc2n[nH]nc12,inactive,inactive,inactive,inactive,inactive,inactive,inactive,–
CCCOC(=O)c1cc(O)c(O)c(O)c1,inactive,inactive,inactive,inactive,43.1 µM (active),inactive,inactive,–
OCCOCCN1CCN(C(c2ccccc2)c2ccc(Cl)cc2)CC1 (stereo not drawn),inactive,inactive,inactive,inactive,26.9 µM (active),19.1 µM (active) and inactive,inactive,–
CCc1cc(C(C)(C)C)c(O)c(C(C)(C)C)c1,inactive,inactive,inactive,inactive,inactive,inactive,inactive,–
C=CC(=O)OCCCCCCOC(=O)C=C,inactive,inactive,inactive,inactive,31 µM (active) and 61.1 µM (active),54.5 µM (active),inactive,–
O=C1NCC2(CCN(CCc3ccccc3)CC2)O1,inactive,inactive,inactive,inactive,inactive,inactive,inactive,–
